Source: PubChem
S1P3 antag – S1P3 receptor antagonists, primary screen, cell-based; Sphingosine 1-phosphate receptor 3 (Homo sapiens), Q99500; CHO S1P3 NFAT-BLA reporter, FRET fluorescence, antagonist mode; inhibition, % at 4.98 µM; 0.27% of 170,000 active; AID 485, 2006;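 active means inhibition above the plate cutoff, the mean inhibition of test wells on that plate plus 3 SD, cut at about 28% in these data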;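 further: cells challenged with S1P at its EC80 of 0.8 µM; blue over green emission ratio from cleaved BLA substrate after 4 h stimulation; 0% = S1P-stimulated wells and 100% = unstimulated DMSO-only wells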
PGE2 EP2 inh – human EP2 receptor antagonists, primary screen, TR-FRET cAMP, C6 glioma cells; 0.52% of 260,000 active; Prostaglandin E2 receptor EP2 subtype (Homo sapiens), P43116; C6 glioma cells expressing human EP2; cells stimulated with saturating PGE2; inhibition, % at 25 µM;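 active means percent inhibition above 40 after rounding to a whole number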;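 further: rat C6 glioma host cells with rolipram phosphodiesterase inhibitor present; the protocol text gives 20 µM as final concentration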
Target sequence (P43116 whole entry, looked up): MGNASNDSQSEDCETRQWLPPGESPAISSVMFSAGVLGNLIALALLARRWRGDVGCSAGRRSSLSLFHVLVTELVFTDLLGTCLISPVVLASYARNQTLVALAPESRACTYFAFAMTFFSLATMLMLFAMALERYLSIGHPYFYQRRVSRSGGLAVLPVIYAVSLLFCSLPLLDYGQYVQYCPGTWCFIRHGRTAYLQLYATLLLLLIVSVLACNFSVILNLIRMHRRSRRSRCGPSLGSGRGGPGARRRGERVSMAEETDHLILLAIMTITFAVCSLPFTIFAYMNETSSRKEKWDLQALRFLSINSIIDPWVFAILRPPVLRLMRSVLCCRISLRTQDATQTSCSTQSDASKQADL
INS promoter inh – inhibitors of insulin promoter-driven GFP, primary screen, imaging, TRM-6 cells (human fetal islet line), eGFP reporter, cell count | reporter expression induced with tamoxifen | inhibition, % at 2 µM | 0.9% of 130,000 active | AID 1273, 2008;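 active means inhibition above the mean plus 3 SD, with well images judged a real hit on visual review, cut at about 60% in these data, passing the limit was not always enough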
S1P4 antag – S1P4 receptor antagonists, primary screen, cell-based. 0.26% of 220,000 active. Sphingosine 1-phosphate receptor 4 (Homo sapiens), O95977. S1P4-expressing cells, antagonist mode, reporter read-out. inhibition, % at 4.98 µM; in the data active means inhibition above about 29%;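 further: 0% = wells stimulated with agonist and 100% = vehicle wells without agonist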
EP2 modulator – EP2 receptor modulators, cAMP readout, primary screen, cell-based, HTRF cAMP, PGE2 stimulation; induction, % at 25 µM; 0.83% of 260,000 active; Prostaglandin E2 receptor EP2 subtype (Homo sapiens), P43116; AID 940, 2007; EP2-expressing cells, cAMP HTRF FRET, PGE2 co-stimulation;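 active means compounds whose cAMP rise, as percent of the full-agonist control response, exceeds 60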;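 further: rat C6 glioma line stably carrying human EP2 under a CMV promoter; the protocol text gives 20 µM as final concentration; 100% = response of wells given 1 µM PGE2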
S1P4 agonist – S1P4 receptor agonists, primary screen, cell-based; activation, % at 4.98 µM; 0.35% of 220,000 active; S1P4-expressing cell line, agonist reporter assay; AID 1509, 2009; Sphingosine 1-phosphate receptor 4 (Homo sapiens), O95977; in the data active means activation above about 11%;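 further: 0% = DMSO vehicle and 100% = reference agonist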
S1P4 antag cf – S1P4 receptor antagonists, human, confirmation, cell-based | S1P4-expressing cell line, antagonist mode, reporter read-out | shares compounds with S1P4 antag | inhibition, % at 4.98 µM | 71% of 520 active | AID 1524, 2009; in the data active means inhibition above about 30%
S1P1 antag – S1P1 receptor antagonists, human, counter-screen for S1P4 antagonist project, cell-based; shares compounds with S1P4 antag; cell-based S1P1 antagonist counterscreen, inhibition; inhibition, % at 4.98 µM; 37% of 520 active; in the data active means inhibition above about 40%;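 further: receptor stimulated with S1P near its EC80; 0% = agonist stimulated wells and 100% = vehicle only wells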
An asterisk follows results filed as active; x = no result given. Only some compounds are listed: those with a hit (about 2.4% of all), similar ones and a draw of the others.

SMILES | S1P3 antag | PGE2 EP2 inh | INS promoter inh | S1P4 antag | EP2 modulator | S1P4 agonist | S1P4 antag cf | S1P1 antag
CCOC(=O)c1ccc(N=c2ssnc2Cl)cc1 | -20 | 8 | x | 0 | -48 | 0 | x | x
CC(C)(C)c1ccc(-n2nc(C#N)c(Cl)cc2=O)cc1 | -5 | 6 | x | 110* | -56 | -6 | 120* | 49*
COc1ccc(NC(=O)c2sc3nc(-c4ccncc4)ccc3c2N)cc1OC | x | 9 | x | x | -25 | x | x | x
O=C(C=C=Nc1ccccc1)C(=O)N=C=Cc1ccccc1 | 11 | 27 | x | 42* | -52 | 0 | 106* | 24
CCN1CCN(Cc2nc3c(c(=O)[nH]c(=O)n3C)n2Cc2ccccc2Cl)CC1 | -17 | 10 | x | 1 | x | -3 | x | x
COc1cccc(N2CCN(CC(=O)Nc3nnc(-c4ccc(OC)c(OC)c4)s3)CC2)c1 | x | 8 | x | x | -32 | x | x | x
CCOc1cc(/C=N/NC(=O)Cn2nc([N+](=O)[O-])cc2C)cc(Br)c1OCc1ccccc1F | x | 1 | 22 | -3 | 3 | -2 | x | x
Cc1nc2ccc([N+](=O)[O-])cc2nc1C | -21 | 15 | 13 | -14 | -10 | 0 | x | x
O=[N+]([O-])c1cc(S(=O)(=O)C(F)(F)F)ccc1Sc1nc2ccccc2[nH]1 | x | 9 | 0 | 33* | -3 | -1 | 110* | 1
Cc1ccc(S(=O)(=O)N(C)c2ccccc2)cc1 | x | 9 | -6 | -2 | 12 | 0 | x | x
Cn1c(=O)c2c(nc(NC3CCCCC3)n2Cc2ccccc2)n(C)c1=O | -21 | 13 | x | -5 | 36 | 0 | x | x
O=C(Cn1nc2c3ccccc3ncn2c1=O)Nc1cccc2ncccc12 | x | 10 | x | x | 12 | x | x | x
O=S(=O)(c1ccc(Cl)c(Cl)c1)c1snnc1-c1ccccc1 | x | 18 | -72 | 56* | 46 | 0 | 114* | 75*
Cc1cccc(CS(=O)(=O)c2nnc([C@H](Cc3ccccc3)NC(=O)OC(C)(C)C)o2)c1 | x | 12 | 31 | 88* | 14 | -2 | 93* | 24
CC(=O)Nc1cc2c(cc1NC(=O)c1ncoc1-c1cccc(F)c1)OCCO2 | x | 3 | x | x | -37 | x | x | x
O=C(Nc1ccccc1)c1nnsc1S(=O)c1ccc(Cl)cc1 (stereo unspecified) | x | 142* | 28 | 49* | -26 | -3 | 111* | 6
Cc1ccc(C)c(C(=O)Cn2ncc(Cl)c(Cl)c2=O)c1 | x | 12 | -269 | 67* | 21 | 0 | 116* | 59*
COc1ccccc1CN(CCCn1ccnc1)Cc1ccc2ccccc2n1 | x | 6 | x | x | -16 | x | x | x
O=C(Nc1ccc(Cl)cc1)/C(=C/c1cccc(O)c1)c1nc2ccccc2s1 | -10 | 18 | -3 | 38* | 3 | 0 | 99* | 62*
S=C1Cc2ccccc2N1 | -7 | 6 | x | 35* | -63 | 1 | 110* | 44*
CCc1nnc(N/N=C/c2ccccc2Cl)n1N | x | 20 | -17 | 40* | 24 | -1 | 4 | -3
N#Cc1ccc(Cl)cc1N1C(=O)c2ccccc2S1(=O)=O | x | 9 | x | x | -3 | x | x | x
CCc1ccc2[nH]c(=O)c(CN(CCc3cccc(C)c3)C(=O)Nc3ccc(OC)cc3)cc2c1 | x | 4 | x | x | 25 | x | x | x
COC1OC(CO)C(O)C(O)C1O (stereo unspecified) | -4 | 10 | x | -12 | 13 | 1 | x | x
Cn1c(=O)c2[nH]c(-c3ccccc3)c(O)c2n(C)c1=O | 9 | 9 | -10 | -10 | -1 | 4 | x | x
SMILES | S1P3 antag | PGE2 EP2 inh | INS promoter inh | S1P4 antag | EP2 modulator | S1P4 agonist | S1P4 antag cf | S1P1 antag
N#CCCN1CCN(Cc2cc(-c3ccccc3)ccc2O)CC1 | -21 | 6 | x | 39* | -2 | -1 | 14 | 20
O=c1c(Br)c(Br)cnn1-c1ccccc1 | 6 | 30 | x | 112* | 47 | -3 | 121* | 48*
O=[N+]([O-])c1cnc(Sc2ccncn2)s1 | 11 | 70* | x | 35* | -44 | 1 | 116* | 112*
O=C1/C(=C/c2cccc([N+](=O)[O-])c2)CCc2ccccc21 | -5 | 10 | 8 | 16 | 7 | -1 | x | x
Cc1cccc(C2(O)CCN(C(=O)C3Cc4cc(Cl)ccc4O3)CC2)c1 (stereo unspecified) | x | 4 | x | x | -62 | x | x | x
O=C(Nc1ccc(F)cc1)c1nn(-c2ccccc2)c(=O)cc1Cl | -8 | 9 | -30 | 45* | -50 | -3 | 75* | 71*
CCN(CC)C(=O)CN(c1cccc(Br)c1)S(C)(=O)=O | 18 | 19 | x | 30* | 25 | 1 | 2 | -34
